In PubChem BioAssay (NCI):
About 83,000 compounds went through this panel and 20% of them were active in at least one assay; those are over-represented in the sample as a whole.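 48-hour exposure, single concentration, 96-well plates; percent growth endpoint where 0 means no net growth. Active: below 10.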 A number with no mark means an inactive call. Active and inactive are the calls of the source.

Tests used:
Assay in all cases: NCI-60 one-dose screen, 48 h (100 = growth as untreated, 0 = no growth, -100 = all killed)
Details in all cases: 10 µM unless noted
DU-145 prostate = test system: DU-145 prostate
K-562 leukemia = test system: K-562 leukemia
MALME-3M melanoma = test system: MALME-3M melanoma
MDA-MB-231 breast = test system: MDA-MB-231 breast
RXF 393 renal = test system: RXF 393 renal
SF-268 CNS = test system: SF-268 CNS
SF-295 CNS = test system: SF-295 CNS
SF-539 CNS = test system: SF-539 CNS
UACC-257 melanoma = test system: UACC-257 melanoma
M14 melanoma = test system: M14 melanoma

Row | Compound | growth (DU-145 prostate) | growth (K-562 leukemia) | growth (MALME-3M melanoma) | growth (MDA-MB-231 breast) | growth (RXF 393 renal) | growth (SF-268 CNS) | growth (SF-295 CNS) | growth (SF-539 CNS) | growth (UACC-257 melanoma) | growth (M14 melanoma)
1 | O=C(Nc1cccc(Cn2c(=O)[nH]c3ccc(Oc4ncccn4)cc3c2=O)c1)c1cccc(F)c1 | 80.1% | 45.1% | 97.2% | 74.7% | 87.1% | 74.1% | 81.8% | 80.1% | 67.3% | 78.6%
2 | CCOc1ccc(/C=N/NC(=O)c2cccc3ccccc23)cc1OCC | 106% | 80.7% | 114% | 96% | 109% | 108% | 89.1% | 105% | 109% | 123%
3 | COc1cc(-c2nc3c(c(C)nc4c3nnn4-c3ccccc3)c(=O)o2)cc(OC)c1OC | 111% | 106% | 104% | 106% | 108% | 98.3% | 104% | 102% | 119% | 98.6%
4 | O=C(O)c1ccc(-c2nn(-c3ccc(C(=O)O)cc3)cc2CNc2ccc(Br)cc2)cc1 | 102% | 102% | 106% | 115% | 111% | 94.1% | 101% | 101% | 101% | 97.6%
5 | COc1cc(/C=C/C(=O)/C=C(/C=C/c2ccc(OC(C)=O)c(OC)c2)OB(F)F)ccc1OC(C)=O | 64.5% | 15.2% | 51.7% | 80.8% | 14.7% | 81.2% | 86.7% | 56.8% | 63% | 34.1%
6 | Cc1nnc(/N=C2\NC(=O)/C(=C/C=C/c3ccccc3)S2)s1 | 57.5% | 36% | 54.1% | 71.4% | 69.2% | 51.9% | 32.5% | 64.9% | 75.3% | 49.8%
7 | COC(=O)c1ccc2[nH]c(O)c(C(=Nc3ccc(N(C)C(=O)CN4CCN(C)CC4)cc3)c3ccc4c(c3)OCO4)c2c1 | 7.84% (active) | 4.82% (active) | -5.19% (active) | 12.5% | -56.9% (active) | 11.5% | 27.5% | -19% (active) | 31.5% | 10.5%
8 | COc1ccc2c(N)ncc(C#Cc3cc(C(=O)Nc4ccc(CN5CCN(C)CC5)c(C(F)(F)F)c4)cnc3C)c2c1 | -89.2% (active) | -63.4% (active) | -81.9% (active) | -85% (active) | -73.4% (active) | 6.51% (active) | 63% | -93.4% (active) | 27.4% | -78.1% (active)
9 | Nc1nc2cc(O)ccc2n2cc3c(F)cccc3c12 | 33.4% | 29.4% | 33.3% | 38.8% | 5.51% (active) | 19.1% | 11.9% | 13.7% | 50.9% | 23%
10 | Nc1nc(-c2cccc(Br)c2)cc(-c2cc3ccccc3oc2=O)n1 | 111% | 104% | 123% | 104% | 110% | 100% | 131% | 110% | 106% | 103%
11 | CC(O)CN(CC(C)O)N(CC(C)O)CC(C)O (stereo not given) | 111% | 108% | 108% | 105% | 105% | 110% | 101% | 105% | 90.5% | 100%
12 | N=C(N)c1ccc(-c2ccc(-c3cc(Cl)cc(Cl)c3)s2)cc1 | -89.8% (active) | -55.1% (active) | -74.4% (active) | -78.4% (active) | -90.2% (active) | -66.1% (active) | -87.3% (active) | -92.7% (active) | -44% (active) | -85.3% (active)
13 | CCCC[N+](C)(N)CCCC | 111% | 103% | 107% | 108% | 115% | 112% | 94.5% | 101% | 106% | 100%
14 | COc1ccc2nc3cc(Cl)ccc3c(NCCCNC(C)=O)c2c1 | 29.4% | 23.9% | 40% | 56.8% | 32.9% | 43% | 45.7% | 20.1% | 43.1% | 44.4%
15 | CCC(C)(C)c1ccc(OCCCCCCN2CCN(c3ccc(C)c(Cl)c3)CC2)cc1 | 86% | 78.4% | 86.7% | 115% | 95.6% | 82.5% | 85.7% | 98.6% | 110% | 93.7%
16 | O=C(Nc1ccc(-n2cc(-c3ccncc3)c(-c3ccc(Cl)c(O)c3)n2)cc1)Nc1cc(C(F)(F)F)cc(C(F)(F)F)c1 | 36.4% | 17.6% | 12% | 21.5% | -11.2% (active) | 25.9% | -5.6% (active) | 30.3% | 8.73% (active) | 6.9% (active)
17 | C#CCCCCCCC[C@@H]1OC(=O)[C@H]([C@@H](C)CC)NC(=O)[C@@H]([C@@H](C)CC)NC(=O)CC(=O)[C@@H]1C | 106% | 92.5% | 94.7% | 85.7% | 101% | 94.8% | 98.6% | 96.2% | 121% | 93.3%
18 | COc1cccc2c1n([O-])c1cccc(OC)c1[n+]2=O | 60.9% | 37.6% | 89.2% | 95.7% | -35.3% (active) | 62% | 120% | 68.4% | 71% | 96%
19 | Cc1ccc(OCCn2ccc(=O)n(CCOc3ccc(Cl)cc3C(=O)c3cc(C)cc(C)c3)c2=O)cc1 | 73.3% | 13.2% | 51.9% | 46.8% | 41.5% | 49.7% | 51.1% | 53.7% | 64.3% | 24.7%
20 | Cc1ncc(C(=O)Nc2ccc(CN3CCN(C)CC3)c(C(F)(F)F)c2)cc1C#Cc1c(N)ncc2ccc(F)cc12 | -88.6% (active) | -57.1% (active) | -79.6% (active) | -88.9% (active) | -88.1% (active) | 20% | 42% | -93.6% (active) | -18.6% (active) | -74.9% (active)
21 | Nc1cc2c(cc1Br)[nH]c(=O)c1ccccc12 | 27.8% | 40.7% | 26.3% | 32% | 22% | 51.3% | 74.8% | 110% | 45.8% | 22%
22 | COc1cccc(-c2cc(-c3cc4ccccc4oc3=O)nc(N)n2)c1 | 112% | 99% | 121% | 90.4% | 108% | 101% | 125% | 132% | 108% | 100%
23 | CCCCCCCCCc1cc[n+](CC(=O)c2ccc([N+](=O)[O-])cc2)cc1 | 23.7% | -4.43% (active) | -34.9% (active) | -76.7% (active) | 32.5% | 29.6% | 9.4% (active) | -87.5% (active) | 0.0548% (active) | -67.3% (active)
24 | CCOC1=C(Cl)C(=O)C(OCC)=C(Cl)C1=O | 106% | 82.5% | 103% | 103% | 105% | 107% | 96.4% | 101% | 103% | 110%
25 | c1ccc(Nc2ncc3c(n2)-c2cccn2CC3)cc1 | 99.4% | 96.6% | 95.1% | 80.8% | 97.8% | 85.8% | 99.2% | 87.1% | 124% | 91.7%
26 | COc1ccc(CNCCCN2C(=O)c3ccc4c5c(ccc(c35)C2=O)C(=O)N(CCCNCc2ccc(OC)c(OC)c2OC)C4=O)c(OC)c1OC | -96% (active) | -49.1% (active) | -78.5% (active) | -53.1% (active) | -91.9% (active) | -88.4% (active) | -76.8% (active) | -80.1% (active) | -97.5% (active) | -60.6% (active)
27 | O=C(Nc1cccc2[nH]c(C(F)(F)F)nc12)c1ccc(F)cc1 | 88.3% | 24.8% | 74% | 83.7% | 88% | 86.1% | 86.6% | 80% | 89.7% | 92%
